Bioassay records from PubChem BioAssay.
TAR Tat displ – HIV-1 TAR-Tat binding disruption; AID 1259389; HIV-1 TAR RNA, Tat peptide displacement FRET; active compounds read high; z-score (concentration not given with the values); 100,000 tested, 0.6% active; active = z-score of 3 or more in at least 2 runs
CDC25B-CDK2 inh – human CDC25B-CDK2/CyclinA binding inhibition; P30305+P24941; HTRF CDC25B-CDK2/CyclinA binding, anti-His/anti-Flag; active compounds read high; z-score (concentration not given with the values); 94,000 tested, 0.72% active; in the data active = z-score above about 3.2
Numbers stand for hits; n = inactive; x = not tested or not shown. The list is not random: actives were taken first. Their share in the collection is about 0.86%.

SMILES	TAR Tat displ	CDC25B-CDK2 inh
CCOC(=O)c1sc(=S)n(-c2ccc(F)c(F)c2)c1N	17	x
O=C(COC(=O)c1ccco1)c1ccc(Cl)cc1	x	n
CC1CCCCN1CCN1C(=O)c2ccc(-c3ccco3)n2CC1(C)C(=O)NC1CCCCC1 (configuration not stated)	n	x
O=S(=O)(NC1CCCc2ccccc21)c1ccc(-n2cccn2)cc1 (configuration not stated)	n	x
CSc1nnc(S/C(C(C)=O)=C(/C)O)s1	x	16
O=C(O)Cn1cc(-c2nnco2)c2ccccc21	n	n
Cc1ccc(Nc2nncc(=O)[nH]2)c(C)c1	n	n
Oc1c(C(Nc2ccccn2)c2cccs2)ccc2cccnc12 (configuration not stated)	x	n
Cc1ccc(-n2nc3ccc(N)cc3n2)cc1	n	n
O=C(Oc1ccc(Cl)cc1Cl)c1cccnc1SCCS(=O)(=O)c1ccccc1	x	n
N#Cc1c(SCC(=O)Nc2cccc(F)c2)nc2c(c1-c1ccco1)CCCC2	x	n
Cc1ccn2c(=O)cc(COc3ccc(NC(=O)C(C)C)cc3)nc2c1	n	x
CCN(Cc1cc2cc(C)ccc2[nH]c1=O)S(=O)(=O)c1ccc(C)cc1	n	n
Cc1ccccc1Cn1c(/C=C/c2ccco2)nc2ccccc21	n	3.5
CCCCCc1ccc(S(=O)(=O)Nc2ccc(C)c(NS(C)(=O)=O)c2)cc1	x	n
Cc1ccc(C)n1-c1ccc(Cl)c(C(=O)O)c1	16	n
Cc1ccnc(Nc2nc(-c3ccc(O)cc3)cs2)c1	n	n
O=C1CCCc2oc3c(cc(NS(=O)(=O)c4cccc([N+](=O)[O-])c4)c4ccccc43)c21	x	n
O=C(c1cnn(-c2ccccc2)c1-n1cccc1)N1CCN(c2ccc(F)cc2)CC1	n	n
Cc1cc2nc(NC3=NCN(CCCN4CCOCC4)CN3)nc(C)c2cc1C	n	n
Cc1cc(C)c2c(c1)sc1c(C)c(C)ccc12	x	n
CCOc1ccc2ncc(S(=O)(=O)c3ccccc3)c(N3CCCCC3)c2c1	n	n
COc1cc2[nH]c3c(=O)n(CCN4CCCCC4C)cnc3c2cc1OC (configuration not stated)	6.4	n
COc1ccc(NC(=O)Nc2nnc(CC(=O)Nc3ccc(C)cc3)s2)cc1	x	5.53
CCN1CCN(c2cc(N3CCCCC3)c3c4c(onc24)-c2ccccc2C3=O)CC1	n	n
SMILES	TAR Tat displ	CDC25B-CDK2 inh
Cc1ccc(CNC(=O)CNC(=O)C2(C)Cn3c(cc4ccccc43)C(=O)N2C)o1 (configuration not stated)	n	x
CCCOc1ccc(C2c3c(oc4ccccc4c3=O)C(=O)N2c2nncs2)cc1 (configuration not stated)	n	n
Cc1ccc(NS(=O)(=O)c2cn(C)cn2)c(Cl)c1	n	x
COc1cccc(C2CC(=O)N3CN(c4ccccc4)CSC3=C2C#N)c1 (configuration not stated)	n	n
Cc1ccc(OC(=O)c2nc(S(C)(=O)=O)ncc2Cl)c(C)c1	n	n
CCCNc1c(N2CCCC(C(=O)OCC)C2)c(=O)c1=O (configuration not stated)	n	n
COc1ccc(N2CSC3=C(C#N)C(c4cccc(OC)c4OC)CC(=O)N3C2)c(OC)c1 (configuration not stated)	n	5.7
CCOC(=O)c1c(N)n(CCc2ccccc2)c2nc3ccccc3nc12	n	n
COc1ccc(Nc2cc(N3CCOCC3)c3noc4c3c2C(=O)c2ccccc2-4)cc1	n	n
CC(CC(=O)NCc1ccco1)CC1=NS(=O)(=O)c2ccccc2N1 (configuration not stated)	9.47	x
O=C(Nc1ccc(F)cc1)c1ccc(Cn2nc(N3CCN(c4ccc(F)cc4)CC3)ccc2=O)o1	n	x
Cc1csc(NC(=O)CSc2c(CC(C)C)cnc3c2c(=O)n(C)c(=O)n3C)n1	n	x
CC1CC(C)CN(C(=O)CN(C)S(=O)(=O)c2ccc3c(c2)C(C)(C)C(=O)N3C)C1 (configuration not stated)	n	x
CC(=O)N1CC(C)Sc2ccc(S(=O)(=O)Nc3ccccc3Br)cc21 (configuration not stated)	n	x
O=C1c2c(O)ccc(O)c2C(=O)c2c(NCCNCCO)ccc(NCCNCCO)c21	17	n
COc1ccc(-c2cc(=O)c3c(O)cc(O)cc3o2)cc1	n	x
Cc1cccc(CSc2nc3c(c(=O)[nH]2)C(c2cc(F)cc(F)c2)CC(=O)N3)c1 (configuration not stated)	n	n
OCCN1CCN(c2ncnc3scc(-c4ccccc4)c23)CC1	x	n
COc1ccc(-c2nc(SCc3cc(=O)c4cccc(Cl)c4[nH]3)n[nH]2)cc1	6.8	x
Cc1ccc2c(c1)N(C)/C(=C/c1sc3ccccc3[n+]1CCO)S2	4.27	n
CN(CC1CCCO1)S(=O)(=O)c1ccc(C(=O)Nc2sc3c(c2C(N)=O)CCC3)cc1 (configuration not stated)	7.6	x
COc1ccc(N2COc3cc4c(cc3C2)OCO4)cc1	x	n
Cc1nn(-c2ccc(N3CCCC3)nn2)c(C)c1CCC(=O)N1CCC(C)CC1	n	x
COc1cccc(C2C(C#N)=C3N=C(N)c4ccccc4N3C3=C2C(=O)CCC3)c1 (configuration not stated)	n	n
CC1(C(=O)NC2CCCC2)Cn2c(ccc2-c2ccco2)C(=O)N1Cc1ccco1 (configuration not stated)	3.74	x
SMILES	TAR Tat displ	CDC25B-CDK2 inh
CN(C)c1nc2ccccc2nc1N(C)C	x	n
Cc1nnc(SCc2ccccc2Cl)[nH]c1=O	n	n
Cc1ccc(SCC(=O)OCc2cc(=O)n3nc(-c4cccs4)sc3n2)cc1	n	x
N#Cc1c(N)nc2c(c1N)C(C(C#N)C#N)c1cc(Br)ccc1O2 (configuration not stated)	x	7
O=C1C2=C(NC3=C(C(=O)c4ccccc43)C23C(=O)Nc2ccccc23)c2ccccc21	x	12
O=C(O)c1ccc2nc(-c3cccc(-c4nc5ccc(C(=O)O)cc5[nH]4)c3)[nH]c2c1	x	7.31
Fc1ccc(N2COc3cc4c(cc3C2)OCO4)cc1Cl	x	8.61
CCOC(=O)C(=O)CC(=O)c1ccc2c(c1)OCCO2	n	n
O=C1CC(=O)Nc2cc(S(=O)(=O)Nc3ccc4c(c3)OCO4)ccc2N1	18	x
Nc1ccc2nn(-c3cccc(Cl)c3)nc2c1	3.99	n
N#CC1=C2SCN(C3CCCCC3)CN2C(=O)CC1c1ccc(Br)cc1 (configuration not stated)	n	n
CCC(C(=O)N1CCN(C2CCCCC2)CC1)n1nc(C)c2sc3ccccc3c2c1=O (configuration not stated)	n	n
O=C(C1CCCN1c1nnc(N2CCCC2=O)s1)N1CCCCC1 (configuration not stated)	n	n
CCc1ccc(S(=O)(=O)Nc2cc3c4c(oc3c3ccccc23)CCCC4=O)cc1	x	18
CCc1cc2c3c([nH]c2cc1S(=O)(=O)NC(C)CC)CC(C)(C)CC3=O (configuration not stated)	n	x
CCC(=O)N1CCc2cc(Br)cc(S(=O)(=O)N3CCCC3c3ccco3)c21 (configuration not stated)	n	n
Cc1ccc(N2C(=O)CCS2(=O)=O)cc1S(=O)(=O)N1CCN(c2ccc(F)cc2)CC1	n	n
Cc1cc2c(NC(=O)c3ccccc3C(=O)O)cccc2nn1	x	21
